PfHsp40 rescue: rescue of yeast from PfHsp40 toxicity, primary screen, S. cerevisiae, ATP luminescence; 0.68% of 340,000 active; growth rescue, % at 12.5 µM; S. cerevisiae expressing PfHsp40, growth rescue; AID 504582, 2011; in the data active = growth rescue above about 28%, passing the limit was not always enough;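 note: yeast W303a lacking pdr1 and pdr3 grown in galactose medium; growth measured after three days at 30 °C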
Vc quorum ag: inducers of Vibrio cholerae quorum light production without autoinducers, primary screen, BH1578 luxS cqsA deficient, single point. 0.16% of 350,000 active. V. cholerae BH1578 lux reporter, luminescence, 6 h. AID 588436, 2011. activation, % at 18.7 µM; in the data active = activation mostly above about 9.7%, no sharp cut-off
ugtP null kill: growth inhibition of ugtP-null S. aureus, primary screen, RN4220 ugtP deletion, OD600; AID 1259309, 2017; growth inhibition, % (concentration not given with the values); 16 h; 0.54% of 330,000 active; in the data active = growth inhibition above about 68%;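 note: plate controls were untreated wells for no effect and antibiotic for full effect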
RN4220 kill: growth inhibition of S. aureus RN4220, primary screen, OD600; 0.33% of 330,000 active; 16 h; inhibition, % (concentration not given with the values); AID 1259311, 2017; in the data active = inhibition above about 85%;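 note: plate controls were untreated cells for no effect and reference antibiotic for full effect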
Mtb hypoxia rep: PubChem AID 1159583; fluorescence inhibition, % (test concentration not listed); M. tuberculosis hypoxia-regulated fluorescent reporter, fluorescence; 0.1% of 300,000 active; in the data active = fluorescence inhibition mostly above about 23%, no sharp cut-off; inactive = mostly below about 17%
CCHF vOTU inh: CCHFV vOTU protease inhibitors, primary screen, biochemical, Pep-AMC substrate, fluorescence. inhibition, % at 11.5 µM. AID 651958, 2012. Crimean-Congo hemorrhagic fever virus L polyprotein viral ovarian tumor (vOTU) protease …. 0.55% of 370,000 active; in the data active = inhibition above about 30%; note: 0% = vehicle wells with enzyme and 100% = no enzyme wells
* marks the source's active call; other numbers are inactive results; i = inactive; nt = no result given. An excerpt weighted towards active compounds, which were near 1.7% of everything screened.

SMILES | PfHsp40 rescue | Vc quorum ag | ugtP null kill | RN4220 kill | Mtb hypoxia rep | CCHF vOTU inh
COC(=O)c1ccc(C=NNc2nc(N3CCCCC3)nc(N3CCCCC3)n2)cc1 | nt | nt | -3.6 | 8.8 | 7.9 | nt
COC(=O)C=Cc1ccccc1S(=O)(=O)N(Cc1ccccc1)Cc1ccco1 | nt | nt | 17.6 | 13.6 | 18.8 | nt
CCc1ccc(S(=O)(=O)N(C(=O)c2ccncc2)c2ccc(OC(=O)c3ccncc3)cc2)cc1 | 234.2* | -0.8 | 3.8 | 5.1 | -4.8 | -7.6
Cc1ccc(N2C(N)=C(C#N)C(c3cccnc3)C3=C2CCCC3=O)cc1 (stereo not given) | -0.7 | i | -1.4 | -5.9 | 7.0 | 9.0
CN(N=Cc1ccccc1Cl)c1ncc(Cl)cc1C(F)(F)F | nt | nt | 84.5* | -5.0 | 5.5 | nt
COC1C=CO[C@@]2(C)Oc3c(C)c(O)c4c(O)c(c(C=NN5CCN(C)CC5)c(O)c4c3C2=O)NC(=O)C(C)=CC=CC(C)C(O)C(C)C(O)C(C)C(OC(C)=O)C1C (stereo not given in full) | nt | nt | 96.8* | 97.9* | nt | nt
COc1ccc(OCc2cc(C(=O)NC3CCc4ccccc43)no2)c(Cl)c1 (stereo not given) | 0.0 | i | 9.9 | -0.7 | 1.4 | -4.2
O=C(CSc1nccc(-c2cccs2)n1)Nc1cccc(Cl)c1 | 0.3 | -0.4 | 14.2 | 14.7 | 10.4 | -10.6
O=C1/C(=C/c2cccs2)SC(=S)N1NS(=O)(=O)c1ccccc1 | 221.6* | -0.4 | 22.0 | -19.2 | 5.6 | 22.3
COc1ccc(C2C3C(=O)N(C(C)(C)C)C(=O)C3[C@]3(Cc4ccccc4)C(=O)N(c4ccccc4)C(=O)N23)cc1 (stereo not given in full) | nt | nt | 4.2 | 6.7 | -0.2 | nt
COc1ccc(CN(C)C(=O)COC(=O)c2ccc(-c3ccccc3)cc2)c(OC)c1OC | 67.6* | i | 12.1 | 10.0 | 11.2 | 16.2
Cc1ccc(C(=O)CN2C(=O)c3ccccc3S2(=O)=O)cc1 | 0.5 | -1.3 | nt | nt | nt | 14.8
CCc1n[nH]c(=S)n1N=Cc1ccc(N(C)c2ccccc2)cc1 | nt | nt | -6.3 | -5.9 | -4.2 | nt
Cc1ccc(C=NNC(=O)C(c2ccncc2)N2CCOCC2)cc1 (stereo not given) | nt | nt | 5.9 | 2.2 | 4.7 | nt
CCOc1cc(C=NNC(=O)COc2ccc(Cl)cc2)ccc1OS(=O)(=O)c1ccccc1 | nt | nt | -19.2 | -8.1 | 7.2 | nt
COc1ccc(C=NNC(=O)COc2cc(C)cc(C)c2)cc1COC(C)=O | nt | nt | 93.4* | 0.0 | 6.6 | nt
Cc1ccc(C)c(C=Nn2cc(-c3ccccc3)[nH]c2=S)c1 | nt | nt | 9.3 | 0.8 | -3.2 | nt
COC(=O)N1C(C)C=C[C@]1(Cc1ccccc1)C(=O)OC (stereo not given in full) | nt | nt | -0.1 | 2.1 | 6.4 | nt
O=c1c2ccccc2sn1-c1cccc(Cl)c1 | nt | -0.4 | nt | nt | nt | 3.5
O=C(O)CCN1C(=O)/C(=C\c2ccc(-c3nc4ccccc4s3)o2)SC1=S | -0.7 | i | 100.6* | 108.6* | nt | nt
O=C(O)CN1CCNCCN(CC(=O)O)CCNCC1 | 106.6* | i | nt | nt | nt | 1.8
C[C@H]1C[C@H]2[C@@H]3CCC4=CC(=O)C=C[C@]4(C)[C@@]3(Cl)[C@@H](O)C[C@]2(C)[C@@]1(O)C(=O)CO | 36.3* | 8.5 | nt | nt | nt | 1.9
CCOC(=O)CC(C)=NNC(=O)CNc1cccc(Cl)c1C | nt | nt | 3.4 | 3.0 | -3.8 | nt
COc1ccc(Cc2nnc(SCC(=O)N(C)CC(=O)Nc3ccc(C)cc3)o2)cc1 | -1.1 | 28.5* | 1.8 | 5.7 | 9.2 | 6.5
O=C(O)c1cccc(-n2c(/C=C/c3ccccc3)nc3ccccc3c2=O)c1 | 0.6 | -0.6 | 99.6* | 97.3* | -3.0 | 14.4
SMILES | PfHsp40 rescue | Vc quorum ag | ugtP null kill | RN4220 kill | Mtb hypoxia rep | CCHF vOTU inh
CC(=O)Nc1ccc(NC(=S)NC(=O)/C=C/c2ccco2)cc1 | 0.9 | i | 86.0* | 3.6 | -1.6 | 13.0
CCC(=O)N1CCN(c2ccc(NC(=O)c3ccc([N+](=O)[O-])o3)cc2Cl)CC1 | 9.0 | -0.7 | 91.1* | 99.1* | nt | 2.5
CC1CCCCN1S(=O)(=O)c1ccc(C(=O)Nc2nnc(-c3ccccc3Cl)o2)cc1 (stereo not given) | -0.3 | 0.0 | 98.1* | 97.8* | -5.0 | -3.7
CC(=NNC(=O)CNC(=O)C(c1ccccc1)c1ccccc1)c1ccccc1 | nt | nt | 5.9 | 3.5 | 5.0 | nt
CCCN1CCCc2cc(CN)ccc21 | -2.3 | i | -9.3 | 0.6 | 7.7 | 99.9*
Cc1ccn(CC(=O)NN=Cc2cc([N+](=O)[O-])ccc2O)n1 | nt | nt | 83.3* | 92.9* | 3.0 | nt
CCOC(=O)c1cc2c(ccn2C)n1Cc1ccc(Cl)cc1 | 1.5 | 4.3 | 10.3 | -3.2 | 10.4 | -3.9
CCOc1ccc(CCNC(=O)COC(=O)Cc2c[nH]c3ccccc23)cc1OCC | 0.5 | -1.2 | 0.6 | 3.4 | 2.2 | -2.8
O=C(Cc1ccc(Cl)cc1)Oc1cccc2cccnc12 | 0.6 | 0.1 | 89.2* | 8.3 | -0.1 | nt
CC[n+]1ccc(/C=C/c2ccc(N(C)C)cc2)c2ccccc21 | 4.4 | -0.9 | 95.5* | 92.3* | 16.9 | 25.1
CCOC(=O)c1c(C)oc2c1c(C(c1ccccc1)N1CCOCC1)c(O)c1ccccc12 (stereo not given) | 0.3 | i | 89.2* | 13.8 | 8.4 | -9.6
CCCCCCn1c(=O)c(C(=O)Nc2nc(CC(=O)OCC)cs2)c(O)c2ccccc21 | -0.6 | -0.5 | 21.5 | 43.5 | nt | 11.2
O=c1c2ccccc2nc(SCc2cccc(F)c2)n1-c1cccc(S(=O)(=O)N2CCCC2)c1 | -0.9 | i | 93.7* | 96.6* | 6.8 | 4.3
ON=C1CCc2nonc2C1=NO | nt | nt | 1.9 | -5.5 | nt | nt
S=c1[nH]nc(C2CCCCC2)n1N=Cc1cccc(Br)c1 | nt | nt | -2.3 | 1.9 | 10.9 | nt
Cc1ccccc1-n1c(SCC(=O)NN=Cc2ccccc2OCC(=O)O)nc2ccccc2c1=O | nt | nt | 14.2 | 3.5 | -0.2 | nt
COc1ccc(C(=O)C(C)OC(=O)CNC(=O)c2ccco2)cc1 (stereo not given) | 0.5 | -0.3 | 12.0 | 5.3 | 31.2* | -2.5
CCOc1ccc(Oc2ccc(S(=O)(=O)N3CCOCC3)cc2N)cc1 | -0.4 | -1.5 | 9.0 | 2.1 | 17.0 | 15.9
Cc1ccc(-c2cc(-c3ccccc3Cl)[nH]n2)c(O)c1 | 136.5* | -1.0 | 10.6 | -7.4 | -1.2 | 4.4
COC(=O)NN=Cc1cc(N=Nc2ccccc2Cl)ccc1O | nt | nt | 2.5 | -6.5 | 3.3 | nt
COC(=O)c1ccc(C=Nn2c(C)nnc2C)cc1 | nt | nt | -4.3 | 0.4 | 6.2 | nt
Nc1c(Cl)ncnc1N/N=C/c1ccc2ccccc2n1 | 502.5* | -0.3 | nt | nt | nt | 10.5
CC(CN=[N+]=[N-])CN1CCC(C(C)(C)C)CCC1=O (stereo not given) | nt | nt | -8.1 | 4.3 | 11.3 | nt

Screens: PubChem, several laboratories
